This passage reports Potency results from PubChem BioAssay (Tox21).

Records with an inconclusive call do not appear. Entries that show only a call come without a potency. The source made the active and inactive calls. Calls follow the shape of the full dose curve.

The nature of the assay: qHTS assay to identify small molecule agonists of the hypoxia (HIF-1) signaling pathway - cell viability counter screen (AID 1224844). Also: nearly all actives have a fitted effect of over 50% in size. The conditions noted are these: HRE-bla ME-180 viability, CellTiter-Glo luminescence, 17 h; series mostly up to 76.8 µM. A digest of the protocol: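 ME-180 HRE-bla cells, 2,000/well, 0.5% dialyzed FBS; 5 hr settle, 17 hr compound at 37C/5% CO2; CCF4-AM reporter read first, then CellTiter-Glo luminescence after 30 min RT.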
Background: qHTS replaces the single test concentration by a dilution series.
Regarding `O=C(O)C[C@H](NC(=O)OCc1ccccc1)C(=O)O`, the Potency result was “inactive”. As for `CCCCCCCCCI`, the Potency result is “inactive”. Next, `O=C=Nc1ccc(Cl)c(Cl)c1`: “inactive”; `O=C1C(=O)c2ccccc2C(O)=C1C1CCC(c2ccc(Cl)cc2)CC1` (centres undefined): “inactive”; `C[C@@H](O)[C@H]1C(=O)N2C(C(=O)O)=C([C@H]3CCCO3)S[C@H]12`: “inactive”.

Take `c1ccc(C[n+]2cccc3ccccc32)cc1`: the Potency entry is “inactive”. The same measure for `CN(C)CCN1C(=O)c2ccccc2N(C)c2ccccc21`: “inactive”. Next, `CC(C)C=O`: “inactive”.

Turning to `CCC1(CO)COCOC1`, the Potency entry was “inactive”.

In the case of `Cc1cscn1`, the Potency result was “inactive”. Next, `C[C@H]1C[C@H](O)c2ccsc2S1(=O)=O`: “inactive”. Next, `O=C(/C=C/c1ccccc1)OCCc1ccccc1`: “inactive”; `CC1(C)[C@H](C(=O)O)N2C(=O)C[C@H]2S1(=O)=O`: “inactive”. Next, `CC=C(Cl)Cl`: “inactive”; `COC(=O)[C@H]1[C@H]2C[C@@H]3c4[nH]c5cc(OC)ccc5c4CCN3C[C@H]2C[C@@H](OC(=O)/C=C/c2ccc(O)c(OC)c2)[C@@H]1OC`: “inactive”; `NCCNCCO`: “inactive”. In the case of `N#CCc1ccc(Cl)cc1Cl`, the Potency entry was “inactive”. Next, `CCCCC(CC)CN` (centres undefined): “inactive”; `CC(CN(C)C)C(C)(O)Cc1ccc(Cl)cc1` (centres undefined): “inactive”. Next, `C[C@@]12CCC[C@H]1[C@@H]1CC[C@H]3C[C@@H](O)CC[C@]3(C)[C@H]1CC2`: “inactive”; `C[C@]1(Cn2ccnn2)[C@H](C(=O)O)N2C(=O)C[C@H]2S1(=O)=O`: “inactive”. Next, `Cc1ccccc1N=C(N)Nc1ccccc1C`: “inactive”. In the case of `O=C(O)c1ccc(OCCCOc2ccc(C(=O)O)cc2)cc1`, the Potency entry was “inactive”. Next, `CC1(C)S[C@@H]2[C@H](NC(=O)C(c3ccccc3)S(=O)(=O)O)C(=O)N2[C@H]1C(=O)O` (some centres undefined): “inactive”.
